The values that follow come from PubChem BioAssay (NCI).

The panel holds about 83,000 compounds, 20% with a hit somewhere; the sample as a whole holds those more often.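 Values shown are percent growth following 48 h exposure of cells in 96-well plates to a single concentration of compound; below 10 was considered active.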 Unmarked numbers belong to inactive results. Active and inactive are the calls of the source.

Test in all cases: NCI-60 one-dose screen, 48 h (100 = growth as untreated, 0 = no growth, -100 = all killed)
In one assay the test system is HCT-15 colon. As to conditions: 10 µM unless noted.
The test system of the next assay is HT29 colon. The conditions noted are these: 10 µM unless noted.
The test system of a further assay is SNB-75 CNS. The conditions noted are these: 10 µM unless noted.
The subject of a further assay is SNB-19 CNS. As to conditions: 10 µM unless noted.
For a further assay, the system named is U251 CNS. As to conditions: 10 µM unless noted.
Another assay deals with PC-3 prostate. The conditions noted are these: 10 µM unless noted.
In another assay the test system is SK-MEL-5 melanoma. As to conditions: 10 µM unless noted.
In a further assay the test system is UACC-62 melanoma. As to conditions: 10 µM unless noted.
For a further assay, the system named is LOX IMVI melanoma. As to conditions: 10 µM.
The subject of a further assay is SK-MEL-28 melanoma. The conditions noted are these: 10 µM unless noted.
The next assay concerns SK-MEL-2 melanoma. As to conditions: 10 µM unless noted.
For another assay, the system named is EKVX NSCLC. The conditions noted are these: 10 µM unless noted.
For a further assay, the system named is SN12C renal. As to conditions: 10 µM unless noted.
Another assay relates to UO-31 renal. As to conditions: 10 µM unless noted.
The subject of a further assay is TK-10 renal. As to conditions: 10 µM unless noted.
A further assay deals with ACHN renal. As to conditions: 10 µM unless noted.
For a further assay, the system named is CAKI-1 renal. As to conditions: 10 µM unless noted.
Another assay has as its system MOLT-4 leukemia. The conditions noted are these: 10 µM unless noted.
The next assay relates to CCRF-CEM leukemia. As to conditions: 10 µM unless noted.
In another assay the test system is A498 renal. As to conditions: 10 µM unless noted.

As for `CC1CCC(C)(C)c2ccccc21` (configuration not stated), the growth in the assay on HCT-15 colon was 101%; with HT29 colon it was 103%; in the assay on SNB-75 CNS it was 82.9%; in the assay with SNB-19 CNS, 103%; in the assay with U251 CNS, 99.2%; with PC-3 prostate, 93.5%. In addition, the growth in the assay with SK-MEL-5 melanoma is 95.8%; in the assay on UACC-62 melanoma it was 103%; with LOX IMVI melanoma, 98.6%; in the assay on SK-MEL-28 melanoma, 97.3%; in the assay on SK-MEL-2 melanoma, 106%; with EKVX NSCLC, 96.3%. Moreover, the growth in the assay with SN12C renal was 99.5%; in the assay with UO-31 renal it was 91.5%; with TK-10 renal, 104%; in the assay with ACHN renal, 98.4%; in the assay with CAKI-1 renal, 96.5%; in the assay with MOLT-4 leukemia, 116%.

For the molecule `CC(C)c1ncc([N+](=O)[O-])n1C`, the growth was 101% in the assay on HCT-15 colon; 108% with HT29 colon; 116% with SNB-75 CNS; 111% in the assay with SNB-19 CNS; 104% in the assay with U251 CNS; 102% in the assay with PC-3 prostate. The growth in the assay on SK-MEL-5 melanoma was 114%; in the assay with UACC-62 melanoma it was 107%; with LOX IMVI melanoma it was 108%; in the assay with SK-MEL-28 melanoma it was 119%; with SK-MEL-2 melanoma, 127%; in the assay with EKVX NSCLC it was 126%. Also, the growth was 109% in the assay on SN12C renal; 85.3% with UO-31 renal; 114% with TK-10 renal; 102% in the assay on ACHN renal; 94.4% in the assay on CAKI-1 renal; 102% in the assay with CCRF-CEM leukemia. Moreover, the growth in the assay on MOLT-4 leukemia was 104%.

Regarding `Cc1ccc(O)c(N)c1`, the growth in the assay on HCT-15 colon was 106%; in the assay on HT29 colon, 112%; with SNB-75 CNS, 87.7%; in the assay with SNB-19 CNS it was 101%; in the assay with U251 CNS, 103%; with PC-3 prostate it was 94.7%. The growth is 103% in the assay on SK-MEL-5 melanoma; 81.5% in the assay with UACC-62 melanoma; 105% with LOX IMVI melanoma; 122% in the assay on SK-MEL-28 melanoma; 112% in the assay with SK-MEL-2 melanoma; 136% in the assay with EKVX NSCLC. Besides, the growth in the assay on SN12C renal was 107%; in the assay with UO-31 renal, 87.9%; in the assay on TK-10 renal, 127%; in the assay with CAKI-1 renal, 215%; in the assay on A498 renal it was 127%; in the assay with CCRF-CEM leukemia it was 78.7%. The growth in the assay on MOLT-4 leukemia was 123%.

For `O=C(NCc1ccccc1)/C(=C/c1ccccc1)NC(=O)c1ccccc1`, the growth in the assay on HCT-15 colon is 106%; in the assay with HT29 colon, 92.9%; in the assay with SNB-75 CNS, 98.1%; in the assay on SNB-19 CNS, 97.1%; in the assay on U251 CNS, 93.4%; in the assay on PC-3 prostate it was 88.5%. Besides, the growth with SK-MEL-5 melanoma is 97.5%; in the assay with UACC-62 melanoma it was 93.5%; with LOX IMVI melanoma, 98.3%; in the assay with SK-MEL-28 melanoma, 117%; in the assay with SK-MEL-2 melanoma, 102%; with EKVX NSCLC it was 103%. In addition, the growth with SN12C renal is 100%; in the assay with UO-31 renal, 92%; in the assay on TK-10 renal, 108%; in the assay with CAKI-1 renal it was 103%; with A498 renal it was 90.9%; in the assay with CCRF-CEM leukemia it was 94.4%.

For `Cc1onc(-c2ccccc2Cl)c1C(=O)Cl`, the growth in the assay on HCT-15 colon is 98.2%; with HT29 colon it was 106%; in the assay with SNB-75 CNS it was 78.1%; in the assay with SNB-19 CNS, 99.2%; in the assay on U251 CNS it was 96.8%; in the assay with PC-3 prostate, 90.7%. Further, the growth with SK-MEL-5 melanoma is 106%; in the assay on UACC-62 melanoma, 99%; with LOX IMVI melanoma, 95.1%; in the assay on SK-MEL-28 melanoma, 92.6%; in the assay on SK-MEL-2 melanoma, 113%; in the assay with SN12C renal it was 95.7%. Besides, the growth was 91.2% in the assay with UO-31 renal; 110% with TK-10 renal; 96.2% in the assay on ACHN renal; 93.5% with CAKI-1 renal; 95.9% with A498 renal; 90.9% with CCRF-CEM leukemia. Besides, in the assay on MOLT-4 leukemia, the growth was 114%.

On to `Cc1ccc(Cc2ccc(C)cc2)cc1`, for which the growth with HCT-15 colon is 101%; in the assay with HT29 colon, 105%; in the assay with SNB-75 CNS it was 101%; in the assay with SNB-19 CNS it was 109%; with U251 CNS, 101%; in the assay with PC-3 prostate, 100%. In addition, the growth with SK-MEL-5 melanoma is 101%; in the assay with UACC-62 melanoma, 104%; with LOX IMVI melanoma it was 99.4%; with SK-MEL-28 melanoma, 107%; with SK-MEL-2 melanoma, 99.6%; with EKVX NSCLC, 94.9%. For the same molecule, the growth is 110% with SN12C renal; 81.1% in the assay on UO-31 renal; 107% in the assay on TK-10 renal; 99.8% in the assay with CAKI-1 renal; 93.2% in the assay with A498 renal; 97.2% in the assay on MOLT-4 leukemia.

On to `CS(=O)(=O)c1ccc(/C=C\C(=O)O)cc1`, for which the growth in the assay with HCT-15 colon was 96.1%; with HT29 colon it was 104%; with SNB-75 CNS, 80.2%; with SNB-19 CNS, 102%; with U251 CNS, 104%; in the assay with PC-3 prostate it was 98.1%. Further, the growth is 99.5% with SK-MEL-5 melanoma; 111% in the assay on UACC-62 melanoma; 98% in the assay with LOX IMVI melanoma; 105% in the assay with SK-MEL-28 melanoma; 109% in the assay with SK-MEL-2 melanoma; 103% in the assay with SN12C renal. Also, the growth in the assay on UO-31 renal is 83.5%; in the assay with TK-10 renal, 101%; in the assay with ACHN renal, 108%; in the assay with CAKI-1 renal, 98.2%; with A498 renal, 48.6%; with CCRF-CEM leukemia, 101%. Also, the growth with MOLT-4 leukemia was 111%.

Turning to `COc1ccc(C(=O)C(=O)c2ccccc2)cc1`, the growth in the assay on HCT-15 colon was 91.9%; with HT29 colon it was 107%; in the assay with SNB-75 CNS, 104%; in the assay on SNB-19 CNS, 100%; with U251 CNS it was 101%; in the assay with PC-3 prostate it was 104%. Also, the growth in the assay on SK-MEL-5 melanoma is 90.7%; with UACC-62 melanoma it was 99.2%; with LOX IMVI melanoma it was 100%; in the assay with SK-MEL-28 melanoma, 110%; with SK-MEL-2 melanoma, 110%; in the assay on EKVX NSCLC, 102%. In addition, the growth in the assay on SN12C renal was 98.7%; with UO-31 renal, 95.3%; in the assay on TK-10 renal it was 108%; in the assay with CAKI-1 renal, 99.9%; in the assay on A498 renal, 97.5%; in the assay with CCRF-CEM leukemia, -54.2% (active). In addition, in the assay on MOLT-4 leukemia, the growth was 101%.

Take `Cc1ccc[n+](CCC(N)=O)c1`: the growth in the assay on HCT-15 colon is 111%; in the assay on HT29 colon, 98.1%; with SNB-75 CNS it was 87%; in the assay with SNB-19 CNS it was 104%; with U251 CNS it was 87.4%; with PC-3 prostate, 86.1%. For the same molecule, the growth was 102% in the assay on SK-MEL-5 melanoma; 101% in the assay with UACC-62 melanoma; 82% in the assay with LOX IMVI melanoma; 99.9% with SK-MEL-28 melanoma; 97.7% in the assay with SK-MEL-2 melanoma; 90.2% with EKVX NSCLC. The growth with UO-31 renal is 85.9%; in the assay with TK-10 renal it was 94.9%; with ACHN renal, 105%; in the assay on CAKI-1 renal, 91.6%; with CCRF-CEM leukemia, 90.8%; with MOLT-4 leukemia, 90.9%.
